NS1 inh: influenza NS1 inhibition | Potency, µM (series often up to 46.1 µM), for the others: at the top dose activity, positive = more growth | 270,000 compounds, 0.4% hits; calls by dose curve; also: potency is read from the fitted curve at half-maximal effect; actives are rising curves; nearly all actives have a fitted effect of over 50% in size
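Growth recovery, yeast-based: influenza A NS1 expressed in S. cerevisiae causes slow growth, and suppressors are detected by OD600. The parent strain without NS1 is used as positive control.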
CHX counter: counter-screen for Shiga toxin inhibitors: cycloheximide protein synthesis inhibition | cell reporter, cycloheximide protein synthesis inhibition counterscreen | 300,000 compounds, 12% hits | AID 2314 | max response, %; in the data active = max response mostly above about 13%, no sharp cut-off; inactive = mostly below about 14%; also: read at 38.3 µM for the half of the compounds with a filed dose; 0% is about no effect
Shiga toxin inh: blocks Shiga toxin action in Vero cells. Vero cells, Shiga toxin protein synthesis inhibition reporter. inhibition, % at 38.7 µM. 290,000 compounds, 9.2% hits. AID 2315; in the data active = inhibition mostly above about 28%, no sharp cut-off; inactive = mostly below about 43%; also: 0% is about no effect
Pf growth 96h: P. falciparum growth inhibition at 96 hours; P. falciparum luciferase reporter growth, 96 h; Potency, µM (top dose mostly 28.7 µM), inactives show at the highest dose activity change, negative = inhibition, hits mostly inhibitors; 320,000 compounds, 6.9% hits; AID 504834; also: potency is read from the fitted curve at half-maximal effect; % is scaled to controls: 0 for no effect and ±100 for the full control effect
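Compounds incubated with erythrocytes infected by luciferase-expressing P. falciparum (2% hematocrit, 0.05% parasitemia final) for 96 hours, 37 C in 5% CO2. Growth inhibition scored as decreased luciferase luminescence.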
Pf growth 48h: P. falciparum growth inhibition at 48 hours (one generation). 310,000 compounds, 5.9% hits. AID 504832. Potency, µM (titrated, usually from 28.7 µM), for inactives: at the highest dose activity change, negative = inhibition, most hits filed as inhibitors. P. falciparum luciferase growth in erythrocytes, 48 h; also: potency is read from the fitted curve at half-maximal effect; % is scaled to controls: 0 for no effect and ±100 for the full control effect
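Read-out is firefly luciferase luminescence from an integrated reporter in P. falciparum, so falling signal marks reduced parasite growth. Infected erythrocytes were at 2% hematocrit and 0.1% parasitemia (final) in Albumax-supplemented RPMI 1640.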
* hit, by the source's call; i = inactive; ? = inconclusive; nt = no result shown; + = active, no number; [ ] = another dose, or the depositor's remark. Compounds with a hit are over-represented: about 21% of the library has one in this group of screens. Unless noted, calls follow the shape of the dose curve; as a rule, active = well fitted inhibition curve with a large enough effect; inconclusive = small, poorly fitted or top-dose-only effect, or another doubt; inactive = no such curve, though single readings can be large or run the other way.

SMILES	NS1 inh	CHX counter	Shiga toxin inh	Pf growth 96h	Pf growth 48h
Cc1ccc2nc(NC(=O)C3CCCN(S(=O)(=O)c4cnc[nH]4)C3)sc2c1 (centres undefined)	?	43*	+	?	-13%
CNC(=S)N1CCC(NC(=O)C(Cc2ccccc2)NC(C)=O)CC1 (centres undefined)	nt	-5	-19	12%	38%
O=C(Nc1ccc(Cl)cc1)N1CCC(c2ccccc2)C1 (centres undefined)	nt	42*	116*	-18%	306%
CSc1nnnc2ccccc12	-6%	nt	nt	nt	nt
COc1ccc2[nH]c(C)c(CCN(Cc3cccs3)C(=S)Nc3cccc(F)c3)c2c1	?	18	28	0.74µM*	0.37µM*
CCOC(=O)Cc1csc(NC(=O)c2cc3ccccc3o2)n1	nt	23*	54*	-26%	120%
Cc1cccc(NC(=O)CSc2nnc(-c3ccccc3)n2N)c1	18%	12	12	26%	23%
COc1cc(NC(=O)c2cccs2)cc(OC)c1	-46%	15*	+	10µM*	75%
Cc1ccc(NC(=O)C2CCCCC2)c(O)c1	4%	21*	41	-20%	30%
N#C/C(=N\O)c1nc(-c2ccccc2)cs1	-211%	-2	9	-21%	5%
COc1ccc(NC(=O)CCn2c(=O)c3cccn3c3ccccc32)cc1	-2%	-6	-8	?	-11%
N/C(=N\OC(=O)Cc1cccs1)c1cccc([N+](=O)[O-])c1	4%	26*	44*	?	21%
Cc1[nH]c2ccccc2c1C(=O)C(=O)N1CCOCC1	-7%	-2	11	?	0%
CCc1ccc(NC(=O)C2CCCN2C(=O)NC2CCCCC2)cc1 (centres undefined)	-1%	-1	-4	9%	0%
COc1ccc(C)cc1NC(=O)C1CCCN(S(=O)(=O)c2cnc[nH]2)C1 (centres undefined)	-5%	-1	-9	12µM*	nt
CSc1nsc(/C=C/Nc2ccc(O)cc2C)c1C#N	nt	28*	28	?	?
CCCCNC(=O)CSc1nnc(Cc2ccc(Cl)c(Cl)c2)c(=O)[nH]1	17%	-5	-9	34%	44%
CCCCNS(=O)(=O)c1ccc(NC(=O)c2c(-c3ccccc3Cl)noc2C)cc1	1%	-6	-19	5.2µM*	nt
Cc1cc(NC(=O)c2c(F)c(F)c(F)c(F)c2F)no1	-2%	1	-14	?	?
COCCNC(=O)c1ccc(CS(=O)(=O)c2cccc(C(F)(F)F)c2)o1	4%	-3	-12	?	-1%[0.00184 µM]
CC(OC(=O)COc1ccccc1Cc1ccccc1)C(=O)N(C)c1ccccc1 (centres undefined)	nt	nt	nt	-10%	?
Cc1ccc(C(=O)OCc2cn(-c3ccccc3)nn2)cc1	nt	17	-6	?	13µM*
COc1ccc(CCn2c(C(C)C)nc3oc4ccccc4c(=O)c3c2=O)cc1	-2%	-1	20	6.6µM*	8.3µM*
O=C(NCc1ccco1)Nc1cccc([N+](=O)[O-])c1	-7%	13	16	46%	44%
CCc1cc(C(c2cccc(OC)c2)N2CCOCC2)c(NC(=O)c2ccccc2)s1 (centres undefined)	-10%	38*	61	?	?
SMILES	NS1 inh	CHX counter	Shiga toxin inh	Pf growth 96h	Pf growth 48h
O=C(Cn1ccc(=O)[nH]c1=O)NCCO	nt	-2	-4	?	14%
Cn1cc(C(=O)NCc2cccnc2)c(=O)c2cc(S(=O)(=O)N3CCCCCC3)ccc21	nt	-2	-10	6.6µM*	2%
O=C(CCC(=O)c1ccccc1)Nc1ccc(C(=O)O)cc1	14%	-1	8	-25%	6%
CCOC(=O)c1cc(C)n(-c2ccc(OC)c(OC)c2)c1C	-12%	-9	-16	22%	?
O=C(O)C1CC=CCC1C(=O)NNS(=O)(=O)c1ccccc1 (centres undefined)	0%	-9	-5	?	-8%
CCCCNCC(=O)Nc1ccc(NC(=O)CNCCCC)cc1	18%	-3	-18	12µM*	?
CCn1cnnc1SCC(=O)c1c(N)n(C2CC2)c(=O)[nH]c1=O	nt	nt	nt	?	-12%
COc1ccc(Cl)cc1NC(=O)CN(C)C1CCCCC1	-11%	2	15	?	?
N=c1c2c(-c3ccccc3)c(-c3ccccc3)oc2ncn1CCN1CCOCC1	-38%	-2	-11	9.3µM*	7.4µM*
CCCCOc1[nH]c2nc(-c3ccco3)n(Cc3ccco3)c(=N)c2c1C#N	4%	16*	6	13%	5.9µM*
Cc1cccc(NS(=O)(=O)c2ccc3c(c2)Cc2cc(S(=O)(=O)Nc4cccc(C)c4C)ccc2-3)c1C	21%	-2	2	25%	9.3µM*
COCCCNc1nc(N)c([N+](=O)[O-])c(N2CCCCCC2)n1	-6%	6	-2	-82%	?
O=C(Cc1ccc(O)cc1)NC1CCCCCC1	-2%	42*	69*	142%	65%
Cc1ccc(-n2nc3c(=O)n(CCCC(=O)N4CCCCC4)nc(C)c3c2C)cc1	-1%	-1	-9	?	9.3µM*
CN1c2ccccc2C2(C)CCCC3=Cc4cc([N+](=O)[O-])cc([N+](=O)[O-])c4OC312 (centres undefined)	3%	1	-8	?	5.9µM*
Cc1ccc(S(=O)(=O)[N-]c2nc3ccccc3nc2-[n+]2cc(C)cc(C)c2)cc1	-5%	-2	4	-13%	-11%
O=C(NCC(=O)N1CCN(Cc2ccccc2)CC1)c1ccc(Br)cc1	-4%	1	-2	325%	5%
CN(C)S(=O)(=O)N1CCC(Oc2ccc(C(=O)N3CCCCCCC3)cc2)CC1	12%	62*	117*	-19%	?
O=C(CN(c1cccc(Cl)c1)S(=O)(=O)c1ccc(Cl)cc1)N1CCc2ccccc2C1	?	10	4	62%	12µM*
CCCc1nn(C)c(C(=O)Nc2ccccc2)c1Cl	-9%	92*	72*	289%	209%
Cc1cc(NC(=O)CSc2nc3ccccc3s2)no1	-11%	1	7	nt	6%

Assay outcomes from PubChem.
